Compounds with a hit are over-represented: about 9.3% of the library has one in this group of screens.
NPC1 prom act = activators of NPC1 promoter; AID 485313; 2.4% of 320,000 active; Huh7 NPC1 promoter luciferase reporter, 24 h; Potency, µM (series often up to 9.22 µM), for inactives: at the highest dose activation, usual class: activators; further: % of control where 0% means no effect; nearly all actives have a fitted effect of over 60% in size
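Huh7 cells stably carrying NPC1 promoter–luciferase, plated in Opti-MEM with 10% FBS for 2 h, were exposed to compound in DMSO for 24 h at 37 °C; luciferase reagent was added for 10 min and luminescence read.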
FLuc modulator = inhibits or activates purified firefly luciferase, miR-21 counter-screen; 6.9% of 360,000 active; purified FLuc, Km substrates, luminescence inhibition; AID 588342; Potency, µM (series often up to 57.5 µM), for the others: top-dose activity change, negative = inhibition, hits mostly inhibitors; P08659;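 further: plate controls were vehicle for no effect and reference inhibitor for full effect; nearly all actives have a fitted effect of over 55% in size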
Target sequence (P08659 whole entry, looked up): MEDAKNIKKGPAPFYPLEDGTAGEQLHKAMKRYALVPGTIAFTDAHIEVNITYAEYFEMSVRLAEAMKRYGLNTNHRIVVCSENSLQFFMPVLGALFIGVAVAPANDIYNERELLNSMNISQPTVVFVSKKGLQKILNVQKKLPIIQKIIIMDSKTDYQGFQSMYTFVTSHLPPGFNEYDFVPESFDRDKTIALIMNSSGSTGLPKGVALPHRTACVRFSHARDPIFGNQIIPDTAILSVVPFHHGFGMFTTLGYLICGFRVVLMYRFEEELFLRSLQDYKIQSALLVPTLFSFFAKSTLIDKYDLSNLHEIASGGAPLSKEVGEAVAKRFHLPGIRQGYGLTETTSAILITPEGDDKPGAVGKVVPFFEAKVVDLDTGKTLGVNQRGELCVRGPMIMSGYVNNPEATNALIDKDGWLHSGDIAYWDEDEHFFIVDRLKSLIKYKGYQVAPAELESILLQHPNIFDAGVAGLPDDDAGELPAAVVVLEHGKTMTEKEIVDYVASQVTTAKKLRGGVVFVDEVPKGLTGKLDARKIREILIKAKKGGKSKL
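Purified P. pyralis luciferase, 10 nM final, with Km-level 10 uM D-luciferin and 10 uM ATP in 50 mM Tris acetate pH 7.5, 10 mM Mg acetate, 0.01% Tween-20, 0.05% BSA; 6-point qHTS titration about 60 µM downward; luminescence read.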
ELG1 genotox = inducers of genotoxicity in HEK293T ELG1-luciferase cells; HEK293T ELG1-luciferase reporter, luminescence, 16 h; Potency, µM (doses to about 46 µM), for inactives: top-dose activity change, positive = activation, usual class: activators; 1.3% of 330,000 active; further: % of control where 0% means no effect; nearly all actives have a fitted effect of over 60% in size
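Quantitative HTS format in 1536-well plates. HEK293T ELG1-luciferase reporter cells receive test compound and are incubated 16 hr at 37 °C, 5% CO2; ONE-Glo added, 30 min room temperature, then luminescence read.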
SMN2 splice up = SMN2 splice variant enhancement; HEK293 SMN2-luciferase splicing reporter, luminescence, 30-36 h; Potency, µM (doses to about 46.1 µM), inactives show top-dose activity change, positive = activation, actives largely listed as activators; 2.8% of 210,000 active; further: % of control where 0% means no effect; nearly all actives have a fitted effect of over 55% in size
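HEK293 cells carry an SMN2 […]–luciferase reporter in which exon 7 inclusion puts luciferase in frame. Cells were plated 10-12 h before compound addition, then incubated 30-36 h at 37C. ONE-Glo luminescence was read; sodium butyrate at 4.5 mM final served as control.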
ELG1 DNA repair = ELG1-dependent DNA repair inhibition; HEK293T ELG1-luciferase reporter, luminescence, 16 h; DNA damage induced by 5-fluorouridine; Potency, µM (doses to about 46.1 µM), without a hit: at the highest dose activity change, negative = inhibition, most hits filed as inhibitors; 2.3% of 330,000 active; AID 504467; further: on the % scale 0 is the no-effect control and ±100 the full control effect; nearly all actives have a fitted effect of over 55% in size
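Luminescence from the luciferase reporter, measured 30 min after ONE-Glo reagent at room temperature, was the read-out. Beforehand, 2,000 cells per well were exposed for 16 hr at 37 °C to 5-fluorouridine together with compound or vehicle.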
Rab9 promoter act = Rab9 promoter activation. Potency, µM (doses to about 9.22 µM), inactives show at the highest dose activation, negative = inhibition, most hits filed as activators. 2.8% of 320,000 active. AID 485297. Huh7 Rab9 promoter-luciferase reporter, luminescence, 24 h; further: % of control where 0% means no effect; nearly all actives have a fitted effect of over 60% in size
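Measured in stably transfected Huh7 cells bearing a Rab9 promoter–luciferase construct: 24 h compound treatment at 37 °C, followed by luminescence detection.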
Numbers without * were called inactive; ? = inconclusive; nt = no result given; [ ] = dose if it differs, or a comment. The call rests on the fitted dose curve; in most records, active means well fitted curve in the direction sought with a large enough effect; inconclusive means small, poorly fitted or top-dose-only effect, or another doubt; inactive means no such curve, though single readings can be large; an effect the other way counts as inactive or inconclusive. Potency means the concentration at half of the fitted maximal effect.

SMILES	NPC1 prom act	FLuc modulator	ELG1 genotox	SMN2 splice up	ELG1 DNA repair	Rab9 promoter act
O=C(N/N=C/C=C\c1ccccc1[N+](=O)[O-])c1ccco1	-0.6%	1.0%	2.1%	-2.0%	8.1%	1.9%
COc1ccc(C2=NOC(C(=O)NCc3cccnc3)C2)cc1OC (stereo unspecified)	-2.9%	-1.3%	1.3%	nt	-7.6%	8.2%
COc1ccc(-c2cc(C(=O)NCC3CCCO3)c3cc(C)ccc3n2)cc1 (stereo unspecified)	15.8%	2.13µM*	3.1%	?	-28.8%	20.6%
C/C(=N\NC(=O)CNC(=O)C1COc2ccccc2O1)c1ccco1 (stereo unspecified)	-5.0%	4.5%	-2.5%	nt	-9.4%	-1.8%
Cc1ccccc1N/N=C/c1c(C)nc2ccccn12	2.9%	12µM*	-4.3%	nt	1.8%	7.6%
COc1ccc(NS(=O)(=O)c2ccc(N3CCCC3)c(NC(=S)Nc3ccc(SC(F)F)cc3)c2)cc1	-1.5%	-17.5%	-9.1%	3.1%[1.84 µM]	23.1µM*	0.8%
Cc1cccc(CSc2nc3sc(C)c(C)c3c(=O)n2Cc2ccco2)c1	-1.4%	4.7%	-4.1%	-20.1%	-7.5%	-7.6%
Cc1ccc2oc(-c3cccc(NC(=O)/C=C/c4cccc([N+](=O)[O-])c4)c3C)nc2c1	?	3.38µM*	-0.3%	12.6µM*	?	4.47µM*
O=C(Nc1cc2c(cc1Cl)OCCCO2)c1ccco1	3.55µM*	10.7µM*	?	14.1µM*	?	3.55µM*
Cn1c(NCc2c[nH]c3ccccc23)nc2ccccc21	2.24µM*	9.53µM*	17.5%	11.2µM*	?	2µM*
CN(C)CCCc1c2ccccc2nc2ccc(Cl)cc12	nt	nt	nt	1.5%[9.22 µM]	nt	nt
Cc1cccc(-c2ccc(C=Nc3c(C)n(C)n(-c4ccccc4)c3=O)o2)c1	6.8%	23.9µM*	0.0%	-7.9%	5.5%	8.7%
COc1ccc(NC(=O)c2cc(-c3ccco3)on2)c(OC)c1	20.1%	4.7%	18.5%	nt	16.2%	19.3%
O=C(N/N=C\c1cccc(Cl)c1)c1n[nH]c2c1CCCC2	2.51µM*	1.69µM*	?	12.6µM*	?	0.708µM*
CC(C)C(C)NC(=O)COc1ccc(S(=O)(=O)N2CCOCC2)cc1[N+](=O)[O-] (stereo unspecified)	-3.2%	1.6%	-0.2%	-5.7%	-6.4%	-3.3%
Fc1ccc(NC(=S)NN2CCOCC2)cc1Cl	-1.2%	1.4%	-3.9%	4.0%	6.2%	0.9%
O=C1CN(C(=O)/C=C/c2ccccc2F)c2ccccc2N1	11.6%	?	12.7%	20.2%	?	27.7%
CNC(=S)Nc1cccc(Cl)c1C	-4.3%	0.7%	-3.5%	-9.6%	-8.3%	-0.7%
COC(=O)CSc1ccnc2cc(Cl)ccc12	-7.1%	-25.8%	-2.2%	nt	5.4%	-5.3%
CC(=O)Nc1cccc(C(=O)/C=C/c2ccc(F)cc2)c1	2.3%	19µM*	?	-11.5%	?	-0.4%
CC(C)CN1C(=O)CC(Sc2ccccc2C(=O)O)C1=O (stereo unspecified)	-4.3%	2.4%	1.8%	28.4%	17.0%	0.8%
COc1ccc(/C=C/C(=O)Oc2ccc(C)cc2)cc1	-2.7%	12µM*	-1.5%	nt	4.6%	10.1%
COc1cc(NC(=O)c2cccc3c2C(=O)N(C2CCCCC2)C3)cc(OC)c1OC	-11.1%	0.3%	-14.3%	-11.4%	4.61µM*	-4.0%
Cc1c(NC(=O)c2ccc3c(c2)OCO3)cccc1-c1nc2ccccc2o1	-3.9%	9.53µM*	-7.7%	-10.7%	?	0.0%
O=C(NCc1ccncc1)Nc1ccc2c(c1)OCO2	-0.6%	?	6.8%	nt	?	?
SMILES	NPC1 prom act	FLuc modulator	ELG1 genotox	SMN2 splice up	ELG1 DNA repair	Rab9 promoter act
CC(=O)c1c(C)nn(-c2ccccc2)c1C	-0.7%	1.5%	-0.5%	nt	23.5%	-5.7%
COc1ccc(NC(=O)CN(C)S(=O)(=O)c2ccc(Br)s2)cc1	3.2%	-6.6%	-18.0%	nt	-3.6%	1.8%
CC(C)c1ccc(S(=O)(=O)/N=C2/C=C(Sc3ncn[nH]3)C(=O)c3ccccc32)cc1	-2.0%	?	-3.7%	-81.8%	6.51µM*	-16.7%
CCOC(=O)N1CCN(c2ccc(S(=O)(=O)N(Cc3ccccc3)Cc3ccccc3)cn2)CC1	-19.9%	0.5%	11.6µM*	-69.4%	?	-31.5%
COc1ccc(C(=O)Nc2ccc(NC(=O)c3ccccc3F)cn2)cc1	-5.1%	-12.4%	6.6%	nt	?	5.6%
COc1ccc(-c2nc(NC(=O)CSc3nnc4ccccn34)ns2)cc1	29.9%	12µM*	-6.4%	18.2%	?	2.2%
Cc1[nH]n(-c2ccccc2)c(=O)c1N=O	0.4%	?	-8.6%	-11.1%	0.3%	-2.0%
COc1cccc(NC(=O)C2COc3ccccc3O2)c1 (stereo unspecified)	?	26.9µM*	?	nt	?	24.0%
CCCC(=O)Nc1ccc2oc(-c3cncc(Br)c3)nc2c1	1.58µM*	?	9.2µM*	4.47µM*	?	1.26µM*
COc1ccc(C(=O)/C=C2/C(=O)Nc3ccccc32)c(OC)c1	0.9%	8.49µM*	-4.7%	nt	0.0%	0.5%
O=C(O)[C@@H](O)[C@@H](O)[C@H](O)[C@H](O)CO	nt	nt	nt	-6.9%[9.22 µM]	nt	nt
Cc1cc2c(n1-c1ccc(C(=O)NCc3ccccc3Cl)cc1)CCCC2	nt	5.6%	nt	nt	nt	nt
O=C(Nc1cccc(C(=O)N2CCCCC2)c1)c1nsc2ccccc12	nt	5.36µM*	nt	nt	nt	nt
Cn1c(CN2CCOCC2)nnc1SCC(=O)Nc1nccs1	-0.7%	3.9%	3.9%	5.9%	2.9%	-10.7%
Cc1ccc2cc3cc(C(=O)NC4CC4)oc3nc2c1	3.98µM*	10.7µM*	?	nt	?	2.51µM*
Cc1cccc(OCC(=O)Nc2ccc3c(c2)nc(CCNC(=O)c2ccco2)n3C)c1	nt	?	nt	-26.8%	nt	nt

High-throughput results: PubChem BioAssay, National Center for Advancing Translational Sciences (NCATS)
